This note sets out measurements from PubChem BioAssay (Tox21).

A number with no mark means an inactive call. The source made the active and inactive calls. Unless noted, calls follow the shape of the dose curve; as a rule, active = well fitted curve in the direction sought with a large enough effect in the repeat runs; inconclusive = weak or mixed curves; inactive = no such curve, though single readings can be large; an effect the other way counts as inactive or inconclusive.

Experiment [1] is described as follows: qHTS assay to test for compound auto fluorescence at 535 nm (green) in HEK293 cells (AID 720680). In general terms: Quantitative high-throughput screening tests each substance at several concentrations.
Experiment [2] in a line: qHTS assay to test for compound auto fluorescence at 460 nm (blue) in HEK293 cell free culture (AID 720681). The procedure, abridged: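 Compounds were added to cell-free DMEM with 10% FBS and fluorescence read directly. The blue channel used 405 nm excitation and 460 nm emission, with triamterene as the reference fluorophore.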
Experiment [3] in a line: qHTS assay to test for compound auto fluorescence at 590 nm (red) in HEK293 cell free culture (AID 720683). The procedure, abridged:
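Cell-free wells of DMEM with 10% FBS received compound, and intrinsic fluorescence was read at excitation/emission 540/590 nm. Values expressed as equivalence to Rose Bengal sodium.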

The nature of experiment [4]: qHTS assay to test for compound auto fluorescence at 460 nm (blue) in HepG2 cell free culture (AID 720685). The procedure, abridged:
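Cell-free plates of MEM plus 10% FBS received 23 nL compound or DMSO vehicle; blue-channel (405/460 nm) intensity scored against triamterene as reference fluorophore.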

The nature of experiment [5]: qHTS assay to test for compound auto fluorescence at 535 nm (green) in HepG2 cell free culture (AID 720686).
Experiment [6] in a line: qHTS assay to test for compound auto fluorescence at 460 nm (blue) in HepG2 cells (AID 720687). The procedure, abridged: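 HepG2 cells in MEM with 10% FBS, attached overnight at 37 C, were exposed to compound or DMSO for 1 hr at 37 C, 5% CO2. Blue fluorescence was read at 405/460 nm, with triamterene as reference fluorophore.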
Experiment [7] can be described thus: qHTS assay to identify small molecule antagonists of the glucocorticoid receptor (GR) signaling pathway - cell viability counter screen (AID 720693). Also: nearly all actives have a fitted effect of over 55% in size.
A short description of experiment [8]: qHTS assay for identifying genotoxic compounds that show differential cytotoxicity against isogenic chicken DT40 cell lines with known DNA damage response pathways - wild type cell line (AID 743012). Also: nearly all actives have a fitted effect of over 60% in size. Also: potency is read from the fitted curve at half-maximal effect. The procedure, abridged:
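Viability of DNA repair-proficient chicken DT40 cells was assessed by CellTiter-Glo luminescence following 40 h compound exposure at 37 C/5% CO2.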

A short description of experiment [9]: qHTS assay for identifying genotoxic compounds that show differential cytotoxicity against isogenic chicken DT40 cell lines with known DNA damage response pathways - Rev3 mutant cell line (AID 743014). Also: nearly all actives have a fitted effect of over 55% in size. Also: potency is read from the fitted curve at half-maximal effect.
Experiment [10] in a line: qHTS assay for identifying genotoxic compounds that show differential cytotoxicity against isogenic chicken DT40 cell lines with known DNA damage response pathways - Rad54/Ku70 mutant cell line (AID 743015). Also: nearly all actives have a fitted effect of over 60% in size. Also: potency is read from the fitted curve at half-maximal effect.
Experiment [11] in a line: qHTS assay to identify small molecule antagonists of the androgen receptor (AR) signaling pathway - cell viability counter screen (AID 743033; also: nearly all actives have a fitted effect of over 45% in size; also: potency is read from the fitted curve at half-maximal effect).
A short description of experiment [12]: qHTS assay to identify small molecule antagonists of the androgen receptor (AR) signaling pathway using the MDA cell line - cell viability counter screen (AID 743041; also: nearly all actives have a fitted effect of over 45% in size; also: potency is read from the fitted curve at half-maximal effect). The procedure, abridged: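 Compound exposure lasted 16 h at 37C in MDA-kb2 AR-luc cells stimulated with R1881. Protease-based CellTiter-Fluor reagent was applied for the final 30 min and fluorescence measured.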

The target of experiment [13] is Glucocorticoid receptor (Homo sapiens) (UniProt P04150). The experiment is described as follows: qHTS assay to identify small molecule agonists of the glucocorticoid receptor (GR) signaling pathway (AID 720691; active = well fitted activation curve with a large enough effect in the signal ratio in the repeat runs, not every such curve was filed as active; inconclusive = weak or mixed curves, or effect the other way; inactive = no such curve, though single readings can be large or run the other way; the % refers to the signal ratio; also: potency is read from the fitted curve at half-maximal effect). The procedure, abridged: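 Compounds in DMSO, alongside positive controls, were added to GR-bla HeLa reporter cells and incubated 18 h at 37 C; GRE-driven beta-lactamase was detected by fluorescence after 2 h with FRET substrate at room temperature.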
Chain of Glucocorticoid receptor (Homo sapiens) (P04150 whole entry, looked up): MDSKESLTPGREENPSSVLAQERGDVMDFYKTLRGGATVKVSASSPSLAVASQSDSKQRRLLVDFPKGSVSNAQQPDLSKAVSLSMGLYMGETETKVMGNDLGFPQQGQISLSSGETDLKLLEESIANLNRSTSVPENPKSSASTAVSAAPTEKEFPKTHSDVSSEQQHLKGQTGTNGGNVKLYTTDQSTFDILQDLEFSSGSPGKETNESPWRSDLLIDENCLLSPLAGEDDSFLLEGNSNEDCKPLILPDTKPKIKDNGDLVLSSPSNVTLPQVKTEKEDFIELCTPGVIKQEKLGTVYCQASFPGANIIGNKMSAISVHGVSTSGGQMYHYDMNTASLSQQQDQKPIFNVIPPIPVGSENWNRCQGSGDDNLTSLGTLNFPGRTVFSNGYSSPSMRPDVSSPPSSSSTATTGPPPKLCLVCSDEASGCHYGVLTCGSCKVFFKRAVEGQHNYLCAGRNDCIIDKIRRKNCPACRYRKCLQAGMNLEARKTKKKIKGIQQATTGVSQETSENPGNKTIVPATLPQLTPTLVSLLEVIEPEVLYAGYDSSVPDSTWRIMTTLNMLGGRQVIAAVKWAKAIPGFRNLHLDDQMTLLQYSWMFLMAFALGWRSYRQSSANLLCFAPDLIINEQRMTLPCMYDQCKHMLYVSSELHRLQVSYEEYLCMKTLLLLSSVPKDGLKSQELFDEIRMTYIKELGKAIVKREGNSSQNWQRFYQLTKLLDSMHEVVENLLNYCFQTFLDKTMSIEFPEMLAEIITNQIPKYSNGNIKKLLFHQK

Experiment [14] has the same target. In words: qHTS assay to identify small molecule antagonists of the glucocorticoid receptor (GR) signaling pathway (AID 720692; active = well fitted inhibition curve with a large enough effect in the signal ratio in the repeat runs, not every such curve was filed as active; inconclusive = weak or mixed curves, or effect the other way; inactive = no such curve, though single readings can be large or run the other way; the % refers to the signal ratio). The procedure, abridged: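 In a 1536-well cell format, compounds were added 4 h after seeding GR-bla HeLa cells, together with dexamethasone at 5 nM final; reporter activity was measured by FRET-substrate fluorescence following 18 h at 37 C.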

The nature of experiment [15]: qHTS assay to test for compound auto fluorescence at 590 nm (red) in HepG2 cell free culture (AID 720684). The procedure, abridged: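 Auto fluorescence equivalency versus Rose Bengal sodium, red channel Ex/Em 540/590 nm; compounds in cell-free MEM/10% FBS; DMSO vehicle control.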
For experiment [16], the target named is Androgen receptor (Homo sapiens) (UniProt P10275). The experiment is described as follows: qHTS assay to identify small molecule agonists of the androgen receptor (AR) signaling pathway (AID 743036; active = well fitted activation curve with a large enough effect in the signal ratio in the repeat runs, with a control signal flat, not every such curve was filed as active; inconclusive = weak or mixed curves, or effect the other way; inactive = no such curve, though single readings can be large or run the other way; the % refers to the signal ratio). The procedure, abridged:
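Following a 4 h settling period, AR-UAS-bla HEK293 cells were dosed with compounds for 16 h at 37C. A 2 h room-temperature incubation with LiveBLAzer B/G FRET substrate preceded the fluorescence measurement.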

The target is the same in experiment [17]. In words: qHTS assay to identify small molecule agonists of the androgen receptor (AR) signaling pathway using the MDA cell line (AID 743040; also: nearly all actives have a fitted effect of over 20% in size). The procedure, abridged: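 Testing was done with the MDA-kb2 AR-luc line, a human breast carcinoma stably transfected with MMTV-luciferase containing AR and GR response elements. Cells were exposed 16 h at 37C before ONE-Glo luminescence detection.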

Experiment [18] has the same target. In words: qHTS assay to identify small molecule antagonists of the androgen receptor (AR) signaling pathway using the MDA cell line (AID 743042; also: nearly all actives have a fitted effect of over 55% in size). The procedure, abridged:
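MDA-kb2 breast carcinoma cells carrying MMTV-luciferase (AR/GR responsive) were co-treated with compounds and the agonist R1881 for 16 h at 37C. Inhibition read as ONE-Glo luminescence; CellTiter-Fluor fluorescence measured in parallel for cytotoxicity.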

Experiment [19] can be described thus: qHTS assay to test for compound auto fluorescence at 535 nm (green) in HEK293 cell free culture (AID 720682). The procedure, abridged:
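Each library compound, or DMSO control, is added by pintool to medium alone, comprising DMEM and 10% FBS. Emission at 535 nm following 485 nm excitation is quantified against fluorescein.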
% is scaled to controls: 0 for no effect and ±100 for the full control effect.

Chain of Androgen receptor (Homo sapiens) (P10275 whole entry, looked up): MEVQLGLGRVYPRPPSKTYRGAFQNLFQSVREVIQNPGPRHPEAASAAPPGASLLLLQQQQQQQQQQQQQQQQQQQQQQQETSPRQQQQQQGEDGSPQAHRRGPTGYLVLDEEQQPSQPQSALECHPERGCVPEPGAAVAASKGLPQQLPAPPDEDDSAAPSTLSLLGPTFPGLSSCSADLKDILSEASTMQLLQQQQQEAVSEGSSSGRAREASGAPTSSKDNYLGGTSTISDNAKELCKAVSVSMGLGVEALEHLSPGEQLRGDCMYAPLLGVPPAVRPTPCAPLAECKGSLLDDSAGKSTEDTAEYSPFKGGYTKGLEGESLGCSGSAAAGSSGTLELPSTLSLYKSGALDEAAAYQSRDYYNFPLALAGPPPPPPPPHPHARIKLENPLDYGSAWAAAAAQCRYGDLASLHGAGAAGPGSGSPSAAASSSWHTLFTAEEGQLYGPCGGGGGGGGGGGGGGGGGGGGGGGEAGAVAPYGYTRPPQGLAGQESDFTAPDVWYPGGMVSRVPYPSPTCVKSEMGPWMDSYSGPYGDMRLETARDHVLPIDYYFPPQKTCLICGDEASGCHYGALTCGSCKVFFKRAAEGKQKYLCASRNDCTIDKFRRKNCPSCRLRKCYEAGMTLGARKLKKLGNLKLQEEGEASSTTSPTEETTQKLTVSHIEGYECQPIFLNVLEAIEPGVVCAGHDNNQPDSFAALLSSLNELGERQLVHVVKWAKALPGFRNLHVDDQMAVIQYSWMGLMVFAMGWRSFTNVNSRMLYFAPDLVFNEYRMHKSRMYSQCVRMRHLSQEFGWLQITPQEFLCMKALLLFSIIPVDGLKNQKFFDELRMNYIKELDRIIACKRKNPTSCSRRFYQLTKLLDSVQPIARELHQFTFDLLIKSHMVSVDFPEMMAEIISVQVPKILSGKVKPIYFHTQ

As to `CC(=O)Oc1ccc([N+](=O)[O-])cc1CCl`, the result in experiment [1], in experiment [3] and in [5] was inactive. Besides, the Potency result in experiment [2], in [4], in [6], in experiment [7] and in experiment [11] was “inactive” each time. For the same compound, the Potency in [8] was 8.63 µM (active); in [9] it was 1.72 µM (active); in experiment [10], 3.86 µM (active); in [12], 54.5 µM (active).

On to `CCOC(=O)c1ccc(OCCN2C[C@H](O)[C@@H](O)[C@H](O)[C@H]2CO)cc1`, for which the outcome in [1], in experiment [3] and in experiment [5] was inactive. Besides, the Potency result in experiment [2], in [4], in experiment [6], in experiment [13], in experiment [14] and in experiment [7] was “inactive” throughout. In addition, the Potency entry in [8], in [9], in [10], in experiment [11] and in experiment [12] was “inactive” each time.

With `C=C(C)C(=O)OCCCCCCCCCCCCC`, the compound was called inactive in experiment [1], in experiment [3], in experiment [15] and in experiment [5]. For the same compound, the Potency result in experiment [2], in experiment [4], in experiment [6], in [8], in experiment [9] and in [10] was “inactive” each time. For the same compound, the Potency entry in experiment [11] and in [12] was “inactive” each time.

Regarding `CCCCC(CC)CN` (stereo not drawn), the outcome in experiment [1], in experiment [3], in [5], in [16] and in experiment [17] was inactive. Moreover, the Potency result in experiment [2], in experiment [6], in [13], in [12] and in [18] was “inactive” throughout. The Potency was 55.5 µM (active) in [8], 62.3 µM (active) in [9], 55.5 µM (active) in experiment [10] and 44.5 µM (active) in experiment [11].

As for `CC(C)=CCC1C(=O)N(c2ccccc2)N(c2ccccc2)C1=O`, the compound was called inactive in experiment [1], in experiment [3], in experiment [15] and in experiment [5]. Besides, the Potency entry in experiment [2], in experiment [4], in [6], in experiment [7] and in experiment [11] was “inactive” throughout. The Potency in [8], in experiment [9] and in experiment [10] was 16.8 µM (active) each time.

For `Clc1cc(Cl)nc(Cl)n1`, the compound was classed as inactive in experiment [1], in [3], in [15] and in experiment [5]. Moreover, the Potency result in [2], in experiment [6], in [7], in experiment [9], in [10] and in experiment [11] was “inactive” throughout. Also, the Potency entry in experiment [12] was “inactive”.

Regarding `O=C(O)CCCCCCCCCCCBr`, the call in experiment [1], in [3], in experiment [15] and in experiment [5] was inactive. The Potency entry in experiment [2], in experiment [4], in experiment [6], in [13], in [14] and in experiment [7] was “inactive” each time. In addition, the Potency entry in experiment [9], in [10], in experiment [11] and in experiment [12] was “inactive” throughout.

Take `CC1(C)O[C@@H]2C[C@H]3[C@@H]4C[C@H](F)C5=CC(=O)C=C[C@]5(C)[C@H]4[C@@H](O)C[C@]3(C)[C@]2(C(=O)CO)O1`: in [1], the fluorescence, % of fluorescein was -0.126% [at 18.6 µM]. For the same compound, the fluorescence, % of fluorescent control in experiment [2] was -0.131% [at 18.6 µM]; in [3], -0.673% [at 18.6 µM]; in [4], -0.0967% [at 18.6 µM]; in experiment [6], -0.0461% [at 18.6 µM]. In [15], the fluorescence, % of Rose Bengal was -0.32% [at 18.6 µM]. For the same compound, the fluorescence, % of fluorescein control in [5] was -0.129% [at 18.6 µM]. Besides, the Potency in [13] is 1.29 µM [inconclusive] (active). The Potency entry in [8], in experiment [9], in experiment [10] and in experiment [12] was “inactive” throughout.

Turning to `CCOC(=O)c1ccc(C#Cc2ccc3c(c2)C(C)(C)CCS3)nc1`, the compound was called inactive in experiment [1], in experiment [19], in [3], in [15] and in [5]. Moreover, the Potency result in [13], in experiment [7], in experiment [11] and in experiment [12] was “inactive” throughout. For the same compound, the results for the Potency in [8], in experiment [9] and in experiment [10] were 23.7 µM (active), 29.8 µM (active) and 29.8 µM (active), respectively.
